{"source": "PubChem BioAssay AID686978", "about": "(National Center for Advancing Translational Sciences (NCATS), 2013)", "note": "Out of some 420,000 compounds screened, about 64,000 (15%) were called active. About 27% were inconclusive and are not listed. The call rests on the fitted dose curve; in most records, active means well fitted inhibition curve with a large enough effect; inconclusive means small, poorly fitted or top-dose-only effect; inactive means flat fitted curve, though single readings scatter. These entries were drawn from the full list. A call without a number means that no potency is given here. Potency means the concentration at half of the fitted maximal effect."}
{"assay": "qHTS for Inhibitors of human tyrosyl-DNA phosphodiesterase 1 (TDP1): qHTS in cells in absence of CPT; further: nearly all actives have a fitted effect of over 55% in size", "settings": "DT40 Tdp1-/- hTDP1 cells, no CPT, ATP luminescence, 48 h; activity change, negative = growth inhibition: at 46.2 µM (top of the series)", "outline": "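Seeded 400 DT40-hTDP1 cells/well (vehicle DMSO, no 20 nM CPT); pinned compounds; ≥48 hr at 37 °C; CellTiter-Glo luminescence as viability measure.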"}
{"smiles": "O=C(COC(=O)C12CC3CC(CC(O)(C3)C1)C2)NC12CC3CC(CC(C3)C1)C2", "Potency": "inactive"}
{"smiles": "Cn1c(SCC(=O)Nc2ccc(Br)cc2F)nnc1-c1ccco1", "Potency": "inactive"}
{"smiles": "O=C(Nc1cccc([N+](=O)[O-])c1)Nc1ccc(Cl)cn1", "Potency": "inactive"}
{"smiles": "Cc1ccc(-c2ccc(=O)n(CC(=O)NCCCN3CCCCC3)n2)cc1", "Potency": "inactive"}
{"smiles": "O=C(COC(=O)c1cnc(Cl)c(Cl)c1)NCc1ccco1", "Potency": "inactive"}
{"smiles": "O=C(CCCn1c(=O)oc2ccccc21)Nc1cccnc1", "Potency": "inactive"}
{"smiles": "CCc1ccc(N2CC(O)=C(c3nc4ccccc4c(=O)[nH]3)C2=N)cc1", "Potency": "14.6 µM (active)"}
{"smiles": "CN(C)C(=O)c1cccc(-c2cnc3sc(NCc4ccc5c(c4)OCO5)nn23)c1", "Potency": "13 µM (active)"}
{"smiles": "COc1ccc(C(=O)CSc2c(C(C)C)cnc3c2c(=O)n(C)c(=O)n3C)cc1", "Potency": "13 µM (active)"}
{"smiles": "CC(C)c1ccc(CC(=O)N2CCC2(C)C(=O)NS(=O)(=O)c2ccc(C(C)(C)C)cc2)cc1", "note": "(stereo unspecified)", "Potency": "inactive"}
{"smiles": "Cc1nc(CC(=O)NNS(=O)(=O)c2ccc(F)c(Cl)c2)cs1", "Potency": "inactive"}
{"smiles": "CCOC(=O)C1CCCN(C(=O)c2ccc3c(c2)sc2nc(-c4ccc(CC)cc4)cn23)C1", "note": "(stereo unspecified)", "Potency": "5.17 µM (active)"}
{"smiles": "Cc1cccc(C)c1OC(=O)CSc1nnc(-c2ccccc2)o1", "Potency": "inactive"}
{"smiles": "Cc1ccc(NC(=O)CSc2nnc(COc3ccccc3C)o2)cc1", "Potency": "inactive"}
{"smiles": "Cc1c(C)c2ccc(OCC(=O)N3CCN(c4cccc(Cl)c4)CC3)cc2oc1=O", "Potency": "10.3 µM (active)"}
{"smiles": "CCN(c1ccccc1)S(=O)(=O)c1cc2c(cc1C)n(C)c(=O)c(=O)n2C", "Potency": "inactive"}
{"smiles": "Cc1c(NC(=O)c2cccnc2)c(=O)n(-c2ccccc2)n1C", "Potency": "inactive"}
{"smiles": "O=C(CNCc1ccco1)Nc1cc(S(=O)(=O)N2CCOCC2)ccc1N1CCCC1", "Potency": "inactive"}
{"smiles": "CCCCN(C(=O)CSCC(=O)Nc1ccc(OC)cc1)c1c(N)n(CCC)c(=O)[nH]c1=O", "Potency": "inactive"}
{"smiles": "Cc1ccc(S(=O)(=O)CCC(=O)OCC(=O)N(C)Cc2ccccc2)cc1", "Potency": "inactive"}
{"smiles": "CCCCn1c(N)c(N(CC)C(=O)c2ccccc2C(F)(F)F)c(=O)[nH]c1=O", "Potency": "inactive"}
{"smiles": "CC1CCN(c2ccc3c(c2)S(=O)(=O)c2cc(C(=O)O)ccc2C3=O)CC1", "Potency": "inactive"}
{"smiles": "CC(=O)c1c(C)n(-c2ccc(N(C)C)cc2)c2ccc(OCC(N)=O)cc12", "Potency": "23.1 µM (active)"}
{"smiles": "CCOC(=O)COn1c(=O)c(-c2ccc(OCC)cc2)[n+]([O-])c2ccccc21", "Potency": "inactive"}
{"smiles": "CCc1ccc(Oc2coc3cc(O)ccc3c2=O)cc1", "Potency": "inactive"}
{"smiles": "Cc1cc(=O)oc(C)c1C(=O)N1CCCCC1", "Potency": "inactive"}
